Results filed as inconclusive are left out. The source made the active and inactive calls. Calls follow the shape of the dose curve; as a rule, active = well fitted cell-killing curve with a large enough effect; inconclusive = small, poorly fitted or top-dose-only effect; inactive = no such curve, though single readings can be large or run the other way.
Experiment: qHTS of pediatric cancer cell lines to identify multiple opportunities for drug repurposing: Confirmatory screen for BT-37 cells (AID 1347117); also: nearly all actives have a fitted effect of over 55% in size
Settings: BT-37 pediatric cancer cells, viability; series mostly up to 45.9 µM
From the text: Drug repurposing or repositioning has been offered as a strategy for drug development in oncology programs. This approach has special potential for childhood cancers and other rare or orphan diseases, where the expected return on new drug development has been a disincentive to pharmaceuticals.
In this project we exploit the poly-pharmacology of drugs to discover new indications via phenotypic screening of a panel of 19 well-characterized cell lines derived from solid tumors seen in children and adolescents. The goal is to identify approved drugs with previously unrecognized anticancer properties that has the potential to reveal new mechanisms and biological processes involved in carcinogenesis or drug resistance. We employed a titration-based paradigm (quantitative high-throughput screening or qHTS), where all compounds were tested at multiple concentrations for their effect on cell viability. Concentration-response curves (CRCs) were derived directly from the primary screen, and both potency and efficacy values were used to identify compounds with robust bioactivity profiles. We screened the NIH Chemical Genomics Center (NCGC) Pharmaceutical Collection (NPC) and Mechanism Interrogation Plate (MIPE) small molecule collections of approved and investigational compounds against these cell lines; and measured metabolically active cells after 48 hours of compound treatment as a proxy for cell viability.
Assay Submitter: Nathalia J. Martinez, National Center for Advancing Translational Sciences, National Institutes of Health, Rockville, MD, USA; email: natalia.martinez@nih.gov
[1] Shen, M et al. Quantitative high-throughput phenotypic screening of pediatric cancer cell lines identifies multiple opportunities for drug repurposing. Oncotarget 2017 Dec 19;9(4):4758-4772. PMID 29435139.
The cells were obtained from University of North Carolina (UNC), Pediatric Preclinical Testing Program (PPT), and Coriell Institute (CI).
qHTS cell viability assay:
Cells were assayed in growth media at a density of 500-1,000 cells/well. Five microliters of cells were dispensed into 1,536-well, white, solid-bottom, TC-treated plates (Greiner Bio One) using a multidrop dispenser and incubated at 37 degrees C, 5% CO2, under a humidified atmosphere for 5 hours. Twenty-three nanoliters of compounds and controls (neutral control DMSO or positive control bortezomib at final concentration of 2.3 µM) were subsequently transferred by Kalypsys pintool. For primary screens, the MIPE collection was tested at 11-point dilutions (final concentrations range from 0.78 nM to 46 µM) and the NPC collection at 8-point dilutions (final concentrations range from 0.59 nM to 46 µM). Compounds tested in follow-up screens were assayed at 11-point dilutions. Cells were incubated for 48 hours, followed by addition of 3 µL of CellTiter-Glo (Promega). After a 15 min incubation at room temperature, samples were analyzed for luminescence intensity using a ViewLux High-throughput CCD imager equipped with clear filters.
For `NC(=O)NO`, the Potency was “inactive”. In the case of `CC(C)NCC(O)c1ccc(O)c(O)c1` (stereo not drawn), the Potency is reported as 5220 nM (active). For `CCCCc1oc2ccccc2c1C(=O)c1cc(I)c(OCCN(CC)CC)c(I)c1`, the Potency was 50100 nM (active). In the case of `COc1cc2c(c(OC)c1OC)-c1ccc(OC)c(=O)cc1[C@@H](NC(C)=O)CC2`, the Potency is reported as 56.2 nM (active). With `O=C1c2c(O)ccc(O)c2C(=O)c2c(NCCNCCO)ccc(NCCNCCO)c21` the Potency was 261 nM (active). For `CC[C@@]1(O)C(=O)OCc2c1cc1n(c2=O)Cc2cc3c(CN(C)C)c(O)ccc3nc2-1`, the Potency was 117 nM (active). For `CC(C)Cc1ccc(C(C)C(=O)O)cc1` (stereo not drawn), the Potency was “inactive”. In the case of `CN1CCN(CCCN2c3ccccc3Sc3ccc(Cl)cc32)CC1`, the Potency is reported as 16500 nM (active). In the case of `COC(=O)Nc1nc2ccc(C(=O)c3cccs3)cc2[nH]1`, the Potency is reported as 329 nM (active). With `CC(COc1ccccc1)N(CCCl)Cc1ccccc1` (stereo not drawn) the Potency was 18500 nM (active). In the case of `CCC1(c2ccccc2)C(=O)NCNC1=O`, the Potency is reported as “inactive”. In the case of `O=C(Nc1ccc([N+](=O)[O-])cc1Cl)c1cc(Cl)ccc1O`, the Potency is reported as 1440 nM (active). In the case of `NC12CC3CC(CC(C3)C1)C2`, the Potency is reported as “inactive”.

— PubChem BioAssay (NCATS)
Potency is read from the fitted curve at half-maximal effect.
